Records with an inconclusive call do not appear. Calls of active or inactive are those of the source. The calls were made as follows, unless noted: active = hit-call score of the fitted dose curve at least 0.9, where 1 is the maximum; inconclusive = response in the unintended direction; inactive = score below 0.9.

Test [1] can be described thus: Tanguay_ZF_120hpf_PFIN_legacy: (Legacy) Oregon State University Tanguay Lab 120 Hour Post-fertilization zebrafish Assay for Pectoral Fin Malformation (AID 2283648).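 Also: each larva judged yes or no for fin defect by brightfield with dead larvae skipped.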 In a few lines: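 Tropical 5D wild-type embryos, dechorionated with pronase at 4 hpf, were placed singly in wells at 6 hpf and statically exposed until 120 hpf at 28C, sealed and dark, with 0.64% (vol/vol) final DMSO; pectoral fin malformation scored present/absent.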

Test [2] is described as follows: Tanguay_ZF_120hpf_CFIN_legacy: (Legacy) Oregon State University Tanguay Lab 120 Hour Post-fertilization zebrafish Assay for Caudal Fin Malformation (AID 2283649). In a few lines: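 Dechorionated Tropical 5D wild-type embryos, one per well from 6 hpf, static exposure to 120 hpf at 28C in 0.64% DMSO. Caudal fin malformation scored by brightfield as present/absent; not scored in dead embryos.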

The nature of test [3]: Tanguay_ZF_120hpf_PIG_legacy: (Legacy) Oregon State University Tanguay Lab 120 Hour Post-fertilization zebrafish Assay for Pigmentation Malformation (AID 2283650). Summed up:
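Tropical 5D wild-type zebrafish embryos, dechorionated with pronase at 4 hpf, were exposed singly from 6 hpf to 120 hpf statically at 28C in sealed, dark plates with 0.64% DMSO; pigmentation scored present/absent by brightfield microscopy, fitted against DMSO.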

The nature of test [4]: Tanguay_ZF_120hpf_CIRC_legacy: (Legacy) Oregon State University Tanguay Lab 120 Hour Post-fertilization zebrafish Assay for Circulatory Malformation (AID 2283651). Summed up:
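Dechorionated wild-type 5D zebrafish embryos, one per well, statically exposed from 6 to 120 hpf at 28C with 0.64% DMSO; circulatory malformation scored present/absent by brightfield microscopy at 120 hpf, dead embryos excluded.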

A short description of test [5]: Tanguay_ZF_120hpf_TRUN_legacy: (Legacy) Oregon State University Tanguay Lab 120 Hour Post-fertilization zebrafish Assay for Truncated Body (AID 2283655). Summed up: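 Dechorionated Tropical 5D wild-type embryos placed singly from 6 hpf and statically exposed to 120 hpf at 28C, final DMSO 0.64%. Truncated body scored as present/absent by brightfield; not scored in dead embryos.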

Test [6] in a line: Tanguay_ZF_120hpf_NC_legacy: (Legacy) Oregon State University Tanguay Lab 120 Hour Post-fertilization zebrafish Assay for Notochord and Tail Malformation (AID 2283656). Summed up: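 Dechorionated Tropical 5D wild-type zebrafish embryos, one per well from 6 hpf, statically exposed to 120 hpf at 28C in 0.64% DMSO final. Notochord distortion scored present/absent by brightfield; dead embryos excluded.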

Read-out in test [7]: solute carrier (SLC10A1), SLC10A1 (gene 6554)
The test is described as follows: LTEA_HepaRG_SLC10A1: Life Technologies and Expression Analysis (LTEA) Assay for solute carrier (SLC10A1) using HepaRG (AID 2283657; active = hit-call score of the fitted dose curve at least 0.9, where 1 is the maximum; inactive = score below 0.9). To be noted: mRNA level, 48 h; actives raise or lower the signal. In a few lines:
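Differentiated HepaRG cells were plated 48 h, then exposed in serum-free induction medium for 48 h to 8 concentrations (top 100 uM, half-log steps, 0.5% DMSO). SLC10A1 mRNA was quantified by qRT-PCR normalized to ACTB, GAPDH, POLR2A; bidirectional fit versus DMSO.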

Read-out in test [8]: matrix metalloproteinase-1 (MMP1), MMP1 (gene 4312)
As to the kind of experiment: LTEA_HepaRG_MMP1: Life Technologies and Expression Analysis (LTEA) Assay for matrix metalloproteinase-1 (MMP1) using HepaRG (AID 2283658; active = hit-call score of the fitted dose curve at least 0.9, where 1 is the maximum; inactive = score below 0.9). Particulars: mRNA level, 48 h; actives raise or lower the signal. In a few lines: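 Differentiated human HepaRG cells, 48 h post-plating in serum-free induction medium, were exposed 48 h to eight half-log concentrations topping at 100 uM in 0.5% DMSO, duplicate. MMP1 mRNA measured by Fluidigm TaqMan qRT-PCR, normalized to ACTB, GAPDH, POLR2A; bidirectional fits versus DMSO.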

Read-out in test [9]: ABC Transporter (ABCB1), ABCB1 (gene 5243)
The test is described as follows: CLD_ABCB1_6hr: CellzDirect (CLD) Gene Expression Assay for ABC Transporter (ABCB1) at 6 hours (AID 2283659).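 Also: hits raise ABCB1 transcript above the DMSO vehicle baseline.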 In a few lines:
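Primary human hepatocytes (two donor preparations) dosed daily for two days with chemicals at multiple concentrations, 0.2% DMSO vehicle; harvested 6 h post-dose. ABCB1 mRNA induction quantified by qNPA chemiluminescence; gain-of-signal fitted versus DMSO.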

Test [10] in a line: Tanguay_ZF_120hpf_TR_legacy: (Legacy) Oregon State University Tanguay Lab 120 Hour Post-fertilization zebrafish Assay for Touch Response (AID 2283667). Summed up: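 Tropical 5D wild-type zebrafish embryos were exposed statically in sealed, foil-covered plates at 28C until 120 hpf, with 0.64% (vol/vol) final DMSO. Touch response was scored as present or absent; embryos that died were not scored.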

Read-out in test [11]: sulfotransferase (SULT2A), SULT2A1 (gene 6822)
As to the kind of experiment: CLD_SULT2A_6hr: CellzDirect (CLD) Gene Expression Assay for sulfotransferase (SULT2A) at 6 hours (AID 2283669).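 Also: hits raise transcript level above the DMSO vehicle baseline.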 In a few lines: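 Primary human hepatocytes from two donor preparations were dosed daily with chemicals or 0.2% DMSO and harvested at 6 h. Transcript induction read by qNPA chemiluminescence, fitted for gain of signal relative to DMSO; morphology-based cytotoxicity annotated.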

Read-out in test [12]: Cytochrome P450 (CYP24A1_1), CYP24A1 (gene 1591)
The test is described as follows: LTEA_HepaRG_CYP24A1_1: Life Technologies and Expression Analysis (LTEA) Assay for Cytochrome P450 (CYP24A1_1) using HepaRG (AID 2283671; active = hit-call score of the fitted dose curve at least 0.9, where 1 is the maximum; inactive = score below 0.9). To be noted: mRNA level, 48 h; actives raise or lower the signal. Summed up: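 HepaRG, 48 h exposure, 8-pt half-log series from 100 uM in 0.5% DMSO, duplicates. Readout: TaqMan qRT-PCR of CYP24A1 mRNA, housekeeping-normalized (ACTB/GAPDH/POLR2A). Bidirectional curve fit vs DMSO baseline.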

Read-out in test [13]: glucuronosyltransferase (UGT1A1), UGT1A1 (gene 54658)
The test is described as follows: CLD_UGT1A1_6hr: CellzDirect (CLD) Gene Expression Assay for glucuronosyltransferase (UGT1A1) at 6 hours (AID 2283672). Summed up: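 Primary human hepatocytes from two donor preparations, dosed with fresh solutions in 0.2% DMSO, harvested at 6 h. UGT1A1 mRNA measured by qNPA chemiluminescence; induction fitted upward versus DMSO.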

Test [14] has as its system Thyroperoxidase (TPO), gene 54314. As to the kind of experiment: CCTE_Simmons_AUR_rTPO: CCTE's Amplex UltraRed Assay for Thyroperoxidase (TPO) Inhibition, Simmons Lab (AID 2283662).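 Also: potency for loss of signal meaning inhibition of peroxidase activity.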 Summed up:
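Rat thyroid microsomal TPO + 25 uM AUR in 200 mM K phosphate; cpd 5 nM–87.5 uM [final], 8 conc, 0.5% DMSO; 300 uM H2O2 starts rxn; 37C dark 30 min; endpoint FI 544/590 nm; n=3.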

Test [15] is described as follows: CCTE_Simmons_CellTiterGLO_HEK293T: Viability Assessment in CCTE's Assays for Thyroperoxidase (TPO) Inhibition, Simmons Lab (AID 2283665).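 As to AC50: cells exposed to compound for 24 h before readout; actives reduce ATP signal below DMSO vehicle meaning cytotoxicity.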 Summed up: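 HEK293T cells in DMEM with 1% FBS, dosed 24 h at 37C with 8 concentrations, 5 nM–87.5 uM final, 0.5% DMSO. ATP measured by CellTiter Glo luminescence; loss of signal vs DMSO, three biological replicates.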
(In ATP-based viability assays light output follows the ATP content of the culture.)

Test [16] can be described thus: CLD_ACTIN_24hr: CellzDirect (CLD) Gene Expression Assay for Baseline Control (Actin) at 24 hours (AID 2283670). Summed up:
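Primary human hepatocytes dosed over multiple concentrations with 0.2% DMSO vehicle; actin mRNA measured at 24 h by qNPA chemiluminescence. Background control endpoint, fitted as gain of signal versus DMSO.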

Read-out in test [17]: kallikrein-3 (KLK3), KLK3 (gene 354)
The test is described as follows: LTEA_HepaRG_KLK3: Life Technologies and Expression Analysis (LTEA) Assay for kallikrein-3 (KLK3) using HepaRG (AID 2283652; active = hit-call score of the fitted dose curve at least 0.9, where 1 is the maximum; inactive = score below 0.9). Particulars: mRNA level, 48 h; actives raise or lower the signal. Summed up: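 Differentiated human HepaRG cells in serum-free induction medium exposed 48 h in duplicate, eight-point half-log series from 100 uM in 0.5% DMSO. KLK3 mRNA by qRT-PCR, normalised to ACTB, GAPDH, POLR2A; bidirectional fit versus DMSO.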

Test [18] in a line: Tanguay_ZF_120hpf_SWIM_legacy: (Legacy) Oregon State University Tanguay Lab 120 Hour Post-fertilization zebrafish Assay for Swim Bladder Malformation (AID 2283654).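 Also: swim bladder malformation in each larva scored yes or no under brightfield.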 Summed up: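 Dechorionated Tropical 5D wild-type embryos, placed singly from 6 hpf, were statically exposed at 28C to 120 hpf with 0.64% DMSO final; swim bladder malformation was scored present/absent by brightfield microscopy, gain of signal relative to DMSO controls.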

Read-out in test [19]: xenobiotic metabolism (CYP1A1), CYP1A1 (gene 1543)
The test is described as follows: CLD_CYP1A1_24hr: CellzDirect (CLD) Gene Expression Assay for xenobiotic metabolism (CYP1A1) at 24 hours (AID 2283673).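 Also: CYP1A1 mRNA level by quantitative nuclease protection with chemiluminescence.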 Summed up:
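Primary human hepatocytes dosed daily with fresh solutions in 0.2% DMSO vehicle. mRNA measured at 24 h by quantitative nuclease protection assay with chemiluminescence; gain-of-signal fit versus DMSO, with morphology-based cytotoxicity flags.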

Read-out in test [20]: xenobiotic metabolism (CYP1A1), CYP1A1 (gene 1543)
The test is described as follows: CLD_CYP1A1_6hr: CellzDirect (CLD) Gene Expression Assay for xenobiotic metabolism (CYP1A1) at 6 hours (AID 2283661). In a few lines:
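Primary human hepatocytes from two donors, compound versus 0.2% DMSO vehicle. CYP1A1 mRNA measured 6 h after dosing by quantitative nuclease protection assay with chemiluminescent read-out; induction fitted relative to DMSO, cytotoxicity flagged by microscopy.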

For `CCCN(CCC)c1c([N+](=O)[O-])cc(C(F)(F)F)cc1[N+](=O)[O-]`, the result in [1], in test [2], in test [3], in [4], in test [5] and in test [6] was inactive. Moreover, the molecule was called inactive in test [7], in test [8], in test [9], in test [10], in test [11] and in test [12]. In test [13], the outcome was inactive.

The AC50 is the midpoint of the concentration-response curve, whichever way the signal moves. As to `N#CN`, the outcome in [1], in [2], in test [3], in test [4], in [5] and in [9] was inactive. The molecule was classed as inactive in [15], in test [10], in [11], in test [16] and in test [13]. In addition, the AC50 in test [14] is 2.93 µM (active).

Consider `CC1(C)C(C=C(Cl)Cl)C1C(=O)OC(C#N)c1ccc(F)c(Oc2ccccc2)c1` (stereo not drawn), for which the outcome in test [1], in test [2], in test [3], in test [4], in test [17] and in [18] was inactive. In addition, the outcome in test [5], in test [8], in test [9], in test [11], in [12] and in test [13] was inactive. In addition, the AC50 in [7] is 50 µM (active).

As to `CCOC1Oc2ccc(OS(C)(=O)=O)cc2C1(C)C` (stereo not drawn), the call in test [1], in test [2], in test [3], in [4], in [17] and in [5] was inactive. The result in test [8], in test [9], in [10], in test [11], in test [12] and in test [13] was inactive. In addition, in [7], the AC50 is 84.8 µM (active).

Take `C#CCN1C(=O)COc2cc(F)c(N3C(=O)C4=C(CCCC4)C3=O)cc21`: the molecule was classed as inactive in test [1], in [2], in test [3], in [4], in test [6] and in [9]. In [10], the outcome was inactive.

With `[2H]C1([2H])[n+]2ccccc2-c2cccc[n+]2C1([2H])[2H]`, the outcome in [16] was inactive.

Regarding `Clc1ccccc1-c1nnc(-c2ccccc2Cl)nn1`, the call in test [1], in test [3], in test [4], in test [5], in test [6] and in test [9] was inactive. Further, the molecule was called inactive in test [11] and in test [13]. In test [19], the AC50 is 5.94 µM (active).

`O=C1c2ccccc2C(=O)N1SC(Cl)(Cl)Cl`: the result in test [1], in [2], in test [3], in [5], in test [6] and in test [7] was inactive. Further, the outcome in test [8], in test [9], in test [10], in test [16] and in test [12] was inactive. The results for the AC50 in [14] and in [15] were 27.3 µM (active) and 9.19 µM (active), respectively.

As for `CCN(CC)C(=O)SCc1ccc(Cl)cc1`, the molecule was classed as inactive in [1], in [2], in test [3], in test [4], in test [6] and in [9]. In addition, the call in test [10], in test [11] and in test [13] was inactive.

Turning to `CNC(=O)Oc1cccc(N=CN(C)C)c1`, the call in test [1], in test [2], in test [5], in test [6], in test [20] and in [15] was inactive. Further, the molecule was classed as inactive in test [10], in [11], in [16] and in test [13]. Besides, the AC50 in [14] is 19.8 µM (active).

`CCc1ccc(C(=O)NN(C(=O)c2cc(C)cc(C)c2)C(C)(C)C)cc1`: the result in test [1], in test [2], in [3], in test [5], in test [6] and in [9] was inactive. The result in [10], in test [11] and in test [13] was inactive.

With `COC(=O)c1ccccc1S(=O)(=O)NC(=O)N(C)c1nc(C)nc(OC)n1`, the result in test [11], in [16] and in [13] was inactive.

Take `CCS(=O)(=O)c1cccnc1S(=O)(=O)NC(=O)Nc1nc(OC)cc(OC)n1`: the molecule was classed as inactive in test [9], in [20], in test [16] and in test [13].

For the molecule `CNC(=O)/C=C(\C)OP(=O)(OC)OC`, the call in [1], in [3], in [4], in [5], in [6] and in test [9] was inactive. The result in [15], in [10], in [11] and in test [13] was inactive. Moreover, the AC50 in test [14] is 39.1 µM (active).

The values above are taken from PubChem BioAssay (EPA / NIEHS).
